In PubChem BioAssay:
Active and inactive are the calls of the source. Unless noted, how the calls were made is not given here.

Key:
[1] = HepG2 liver cancer cell viability effects, profiling panel, resazurin fluorescence, 24 h, PK04 Diversity Set (AID 1172); details: higher = more signal; further: test concentration not given here
[2] = basal S. cerevisiae growth modulation, no modifier, primary screen, OD600, strain BY4716, 24 h, basal condition (AID 1173); details: OD600, 24 h, higher = more signal, called active from +8 up or from −8 down
[3] = MM1S myeloma cell viability, profiling panel, resazurin fluorescence, basal, 24 h, PK04 Diversity Set (AID 1174); details: higher = more signal, called active from +8 up or from −8 down;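 further: MM1S multiple myeloma cell line; test concentration not given here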
[4] = target: Dihydroorotate dehydrogenase (quinone), mitochondrial (Plasmodium falciparum (isolate 3D7)) (UniProt Q08210); assay: PfDHODH enzyme inhibitors, primary screen, biochemical, C-terminal His tag, absorbance 600 nm (AID 1175); details: DCIP absorbance 600 nm, higher = more signal, called active from +8 up or from −8 down;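 further: recombinant parasite enzyme with a five histidine tag at its C terminus; test concentration not given here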
Dihydroorotate dehydrogenase (quinone), mitochondrial (Plasmodium falciparum (isolate 3D7)), sequence (Q08210 whole entry, looked up): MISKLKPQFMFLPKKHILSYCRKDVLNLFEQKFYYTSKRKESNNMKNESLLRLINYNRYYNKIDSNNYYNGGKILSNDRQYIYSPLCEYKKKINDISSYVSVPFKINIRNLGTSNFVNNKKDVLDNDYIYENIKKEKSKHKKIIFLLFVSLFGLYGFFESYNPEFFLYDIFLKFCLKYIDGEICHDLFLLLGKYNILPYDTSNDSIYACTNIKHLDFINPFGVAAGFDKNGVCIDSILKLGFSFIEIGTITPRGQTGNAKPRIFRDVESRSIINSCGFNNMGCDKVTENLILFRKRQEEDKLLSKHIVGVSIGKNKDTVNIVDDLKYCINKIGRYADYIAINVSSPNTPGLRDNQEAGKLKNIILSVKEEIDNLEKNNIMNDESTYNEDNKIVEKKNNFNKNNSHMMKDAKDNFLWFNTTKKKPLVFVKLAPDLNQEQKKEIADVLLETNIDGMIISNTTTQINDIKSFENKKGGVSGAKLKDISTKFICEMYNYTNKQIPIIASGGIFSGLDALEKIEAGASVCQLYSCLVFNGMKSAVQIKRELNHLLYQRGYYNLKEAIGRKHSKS

[5] = P. aeruginosa biofilm formation inhibitors, primary screen, strain PAO1, LB-PBS medium, absorbance 600 nm (AID 1176); further: test concentration not given here; details: P. aeruginosa PAO1 growth/biofilm, A600, 12 h; higher = more signal
[6] = S. cerevisiae RM11-1a growth modifiers, primary screen, strain RM11-1a, OD600, basal, 24 h (AID 1177); details: OD600, 24 h, higher = more signal, called active from +8 up or from −8 down;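 further: cultures grown under basal conditions with no added stressor; test concentration not given here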
[7] = E. coli acrAB mutant growth effects, primary screen, E. coli filamentation inducers, strain DRC39, OD650, 24 h (AID 1178); details: higher = more signal, called active from +8 up or from −8 down;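 further: growth measured as culture turbidity by optical density at 650 nm; test concentration not given here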
[8] = E. coli acrAB mutant growth effects, primary screen, E. coli filamentation inducers, strain DRC39, OD650, 48 h (AID 1179);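 further: screen aims at cell division blockers that make cells filament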; details: E. coli DRC39 delta-acrAB growth, higher = more signal, called active from +8 up or from −8 down
[9] = RPMI8226 myeloma cell viability, profiling panel, resazurin fluorescence, basal, 24 h, PK04 Diversity Set (AID 1180); details: higher = more signal;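 further: RPMI8826 multiple myeloma cell line at 5000 cells per well; test concentration not given here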
[10] = target: E3 ubiquitin-protein ligase XIAP (Homo sapiens) (UniProt P98170); assay: XIAP binders, primary screen, biophysical, small-molecule microarray, fluorescence 635 nm (AID 1181); details: small-molecule microarray binding, higher = more signal;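 further: score merges 667 nm emission and signal to noise over triplicate slides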
E3 ubiquitin-protein ligase XIAP (Homo sapiens), sequence (P98170 whole entry, looked up): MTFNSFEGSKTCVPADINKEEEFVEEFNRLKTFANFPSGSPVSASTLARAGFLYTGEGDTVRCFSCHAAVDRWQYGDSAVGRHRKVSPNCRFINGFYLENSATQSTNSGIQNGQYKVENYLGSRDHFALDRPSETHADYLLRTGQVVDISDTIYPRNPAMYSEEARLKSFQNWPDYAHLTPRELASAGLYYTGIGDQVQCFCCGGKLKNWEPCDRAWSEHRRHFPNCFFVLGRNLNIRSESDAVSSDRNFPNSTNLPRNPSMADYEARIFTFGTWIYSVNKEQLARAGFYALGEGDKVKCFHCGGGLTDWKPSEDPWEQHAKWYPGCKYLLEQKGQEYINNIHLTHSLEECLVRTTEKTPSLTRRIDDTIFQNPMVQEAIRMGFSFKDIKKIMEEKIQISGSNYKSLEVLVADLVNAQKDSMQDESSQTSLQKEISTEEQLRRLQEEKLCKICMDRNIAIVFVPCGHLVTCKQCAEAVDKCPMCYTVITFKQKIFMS

Row | Structure (SMILES) | z-score [1] | z-score [2] | z-score [3] | composite z-score [4] | z-score [5] | z-score [6] | z-score [7] | z-score [8] | z-score [9] | composite z-score [10]
1 | CCCCCN1CC=CC23O[C@@H]4C=CCOC(=O)[C@@H]4[C@H]2C(=O)N(C(CO)C(C)C)[C@@H]3C1=O (stereo not given in full) | 0.862 | 1.02 (inactive) | 0.111 (inactive) | 0.204 (inactive) | 0.0126 (inactive) | 0.89 (inactive) | -0.128 (inactive) | -0.301 (inactive) | -0.0045 | 0.266
2 | CC(C)=CCCC(C)=CCON=C1[C@H]2CCn3c(=O)n(C)c(=O)n3[C@H]2[C@H](O)[C@@H]2O[C@H]12 | -0.653 | -0.777 (inactive) | -2.63 (inactive) | -0.251 (inactive) | -0.543 (inactive) | 0.199 (inactive) | 0.119 (inactive) | 0.214 (inactive) | -0.88 | 0.153
3 | N#Cc1ccc(NN2C(C(O)c3cccc4ccccc34)C=CC3C(=O)N(c4ccccc4)C(=O)C32)cc1 (stereo not given) | -0.707 | 0.185 (inactive) | -0.605 (inactive) | 0.199 (inactive) | 0.487 (inactive) | 0.806 (inactive) | -0.586 (inactive) | 0.434 (inactive) | -0.28 | 0.0791
4 | C=CCOC(=O)[C@H]1[C@@H]2C(=O)O[C@@H](c3ccccc3)[C@@H](c3ccccc3)N2[C@@H](c2ccc(OCCOC(=O)[C@H]3C[C@H]4C(=O)N5CCC[C@H]5C(=O)N4[C@H]3c3cccc(OCCO)c3)cc2)[C@]12C(=O)Nc1ccc(I)cc12 | 0.187 | 0.0932 (inactive) | -0.376 (inactive) | -15.3 (active) | -0.102 (inactive) | -0.442 (inactive) | -0.277 (inactive) | -0.553 (inactive) | 0.0614 | 0.724
5 | O=C1O[C@@H](c2ccccc2)[C@@H](c2ccccc2)N2[C@@H](c3ccccc3OCCO)[C@]3(C(=O)Nc4ccc(C#CCCO)cc43)[C@@H](C(=O)O)[C@H]12 | -0.307 | -1.28 (inactive) | 0.649 (inactive) | -2.05 (inactive) | -0.681 (inactive) | -0.282 (inactive) | 0.0701 (inactive) | -0.781 (inactive) | 0.183 | 0.32
6 | O=C1[C@H]2[C@H]3[C@H](O)[C@H](O)CC(=NOC[C@@H](O)COCc4ccco4)[C@@H]3CC[C@H]2C(=O)N1c1ccc(F)cc1F | 0.883 | -0.374 (inactive) | 0.995 (inactive) | -0.564 (inactive) | -1.45 (inactive) | -0.247 (inactive) | 0.0718 (inactive) | 0.264 (inactive) | 1.15 | -0.37
7 | COC(=O)[C@H](C)NC(=O)CCC1CC(OC(=O)NCc2ccc3c(c2)OCO3)CC2(CCCC(COC(=O)NCCOc3ccccc3)O2)O1 (stereo not given in full) | 0.658 | -0.565 (inactive) | -0.951 (inactive) | -1.61 (inactive) | 0.875 (inactive) | -1.31 (inactive) | -0.388 (inactive) | -0.915 (inactive) | 0.891 | -0.105
8 | O=C(NN=C1C[C@@H](O)[C@@H](O)[C@@H]2[C@@H]3C(=O)N(c4cccc(Oc5ccccc5)c4)C(=O)[C@@H]3CC[C@@H]12)OCc1ccccc1 | -0.198 | 0.498 (inactive) | 0.243 (inactive) | 0.351 (inactive) | 0.0942 (inactive) | 0.775 (inactive) | -0.134 (inactive) | -0.192 (inactive) | 0.464 | -0.0506
9 | O=C1[C@H]2[C@H]3[C@H](O)[C@H](O)CC(=NOCc4ccccc4)[C@H]3CC[C@H]2C(=O)N1c1ccc(F)cc1F | 1.15 | -1.51 (inactive) | -0.254 (inactive) | -0.738 (inactive) | 0.328 (inactive) | -0.645 (inactive) | 0.586 (inactive) | 0.535 (inactive) | 1.28 | 0.104
10 | COCCOC(=O)N1C(=O)[C@@]2(c3cc(C#CC4(O)CCCCCC4)ccc31)[C@H](C(=O)N1CCN(c3ncccn3)CC1)[C@H]1C(=O)O[C@H](c3ccccc3)[C@H](c3ccccc3)N1[C@@H]2c1ccc(OCCO)cc1 | -0.324 | 1.44 (inactive) | 0.712 (inactive) | -0.0915 (inactive) | 2.53 (inactive) | 2.98 (inactive) | -0.446 (inactive) | 0.293 (inactive) | 0.928 | -0.0749
11 | C[C@H]1CC[C@@H](C(=O)O)N[C@@H]1c1ccc(C#CCN(C)C)cc1 | 0.378 | -1.07 (inactive) | 0.584 (inactive) | 0.666 (inactive) | -0.458 (inactive) | -0.191 (inactive) | 0.554 (inactive) | 0.15 (inactive) | 0.22 | 0.256
12 | CCOC(=O)[C@H](CC(C)C)NC(=O)CCC1CC(OC(=O)NCc2cccc3ccccc23)CC2(CCCC(COC(=O)NCCc3ccccc3OC)O2)O1 (stereo not given in full) | 0.563 | -0.581 (inactive) | 0.072 (inactive) | -0.987 (inactive) | 0.684 (inactive) | -0.0922 (inactive) | -0.436 (inactive) | -0.141 (inactive) | -0.31 | -0.134
